The source of these data is the supplement of paper PMC6555819.

The subject of the assay is VDR:RXRa (NR concentration 270 nM, RXRa partner concentration 90 nM). The assay is described as follows: PBM binding z-score (relative to random genomic background probes); higher = stronger binding; sequences stand for … in GC…GCGATTGACAGCGTAGAATGAAGG
As for the experimental part: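 Protein-binding microarray (Agilent 4x180K custom design, double-stranded 60-nt probes: 5' GC cap, 34-nt variable region, 24-nt constant primer region; full probe sequence given). Purified or IVT nuclear receptor:RXRα heterodimers (3:1 NR:RXRα, mostly 270:90 nM) or homodimers were incubated for 1 h in PBS with 2% milk and no ligand, then detected with Alexa488 antibodies. Fluorescence from o1-orientation probes (~5 replicates averaged) was converted to z-scores against 500 random hg19 background probes. Variable regions are seed direct-repeat (DR0–DR5) sites, all their single-nucleotide variants and half-site ablations.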
TCGAGTACGTTAGTCGGGGCATTCAGCCAACATA came in with a PBM binding z-score of 0.707.
Under CCTACTGGGCCAAAAAGGTCGTTGATGCCGATAA stands 2.79; under TCTCGGAGGACTCGAAAGGTCAGAGCTCGACATC, 2.4.
Under AGAATGAGGGCACGCTGAGTTGATAGCAGAGTAG stands 2.35; under TCTTGTAGATCAGCAGGTTAAGAATGCTGGCCAA, 0.397.
Under TCTAGTAGGTTAGTCGGGGCATTCAGCCAACATA stands 2.68.
ATATCTAGGTAAAGATAGTTCAGTGAATGCAAAT displayed a PBM binding z-score of 0.986.
Regarding GCGACTGGGGCCAAGCAGGTTACCATAAGGTTGG, the PBM binding z-score was 0.713.
For ACTATTAGTTCACTTAGGGCAACCGATACGACGC the value was 2.52; for CGTCAAAGTTCAACGAAGGTAACGTAAAGCACGC, 4.39; for TCTAGCAGGCCAGAGGGTGACTCAAGAGGTACGG, -0.421.
The sequence GGAACGAGGGCATTCGAGTCGATAGCATGGCGAT came in with a PBM binding z-score of 1.99.
Under CGTCCAAGGTCAATGCTAGGTCAGTGATAGCATT stands 4.92.
For TAGCCTAGGTCATGCGGGCGAGTATAGTGTCGGC the value was 1.72; for CCCAGTTGGTCAAGGTCACACACGCTATAGGTAC, 4.58.
For ACTAGCAGGCCAAGTTTGGGTCACTCGAACAAAG the value was 0.392.
The sequence CCTCGGAGGATAGAAGGTCAGAGCTGTCCGCTTT registered a PBM binding z-score of 0.755.
TCGAGTAGGTTACCAATGGGGCTTTCAGCTTTCT came in with a PBM binding z-score of -0.42.
Under ATCGAAAGGTCGAGGTGAGTAAAGAGAAAGGGAA stands 2.25.
Regarding ATATTTAGGTTATCGGGTCATTCAGTTTGCGCAT, the PBM binding z-score worked out at 5.35.
GCTGGTAGATCAAGGTTAAGAAAGACTAAGCTAA showed a PBM binding z-score of 0.201.
Under TGAATGAGGTTAAAGATCAGGGATCGTGGCGTCG stands 1.85; under TTACCAAGCTGAAGGTCGTTGATCCCTCTGTAGA, 0.724; under TCTTGTAGATCAACAGGAGGATAAGAAAGATCGA, 0.0724.
Under TACCCTAGGTCAGATCGGGCCAGTATACGCTATA stands 1.17; under TGTACAGGGTCAAAGGCCAGAGTACGAATGTCGA, 4.59.
For CCTTACGGGTCAAGGTTATAGAACGGGTGGTACG, the PBM binding z-score came out at 3.42.
Under AATACAGGGTCATCGAAGGCCAGAGTACGCACAG stands 5.49; under ATCGCTAGGTAACCAAGTTCAGTGAATGCCGAAC, 3.74.
For the sequence ATCGAAAGGTCGACGAGGTGATTATACACCGTTT, the PBM binding z-score stood at 5.76.
For ATATGTAGGTTAGCTGGGGTCATTCGGACTAGGC the value was 6.4.
Under TAGCCTAGGTCAGATCGGGCCAGTATACGCTATA stands 0.518; under GATACAGGGTCAAGGCCAGGGTACGCGTATTGAT, 4.71; under CGTCCAAGGTCAGCAGGACAGTGAAAGCGACGTG, 2.42.
Regarding CCTAGCAGGCCAGGGTCGCTCAAGCATTTCGCTT, the PBM binding z-score amounted to 0.8.
Regarding CCTACTGGGCCTTCAGGTCATTGATATCAACGTT, the PBM binding z-score was determined as 1.45.
GCGACTGGGGCAAAGCAGTTTACCATAAGGTTGG showed a PBM binding z-score of 0.278.
For CCGAGTAGGATATGGGGCATTCAGGCAACGGTGA the value was -0.284.
With ATATCTAGGTAAAGTTCAGTGAAAGATCGATAGA, the PBM binding z-score was found to be 1.53.
As to AGAACGAGGGCACGCTGACTTGATAGCAGAGTAG, the PBM binding z-score turned out to be 1.02.
